Consider twelve compounds from ChEMBL document CHEMBL3433997, “St. Jude Leishmania screening dataset” (2016).

Common to all, as to type: functional
The target of experiment [1] is Solute carrier family 2, facilitated glucose transporter member 1 (Homo sapiens) (UniProt P11166). In words: ST_JUDE_LEISH: Cytotoxicity at 2uM final concentration against transgenic Leishmania Mexicana promastigotes LmGLUT1 that are glucose transport deficient and complemented with the human glucose transporter GLUT1. Activity is measured by DNA content using SYBR green in vitro.
Solute carrier family 2, facilitated glucose transporter member 1 (Homo sapiens), sequence (P11166 whole entry): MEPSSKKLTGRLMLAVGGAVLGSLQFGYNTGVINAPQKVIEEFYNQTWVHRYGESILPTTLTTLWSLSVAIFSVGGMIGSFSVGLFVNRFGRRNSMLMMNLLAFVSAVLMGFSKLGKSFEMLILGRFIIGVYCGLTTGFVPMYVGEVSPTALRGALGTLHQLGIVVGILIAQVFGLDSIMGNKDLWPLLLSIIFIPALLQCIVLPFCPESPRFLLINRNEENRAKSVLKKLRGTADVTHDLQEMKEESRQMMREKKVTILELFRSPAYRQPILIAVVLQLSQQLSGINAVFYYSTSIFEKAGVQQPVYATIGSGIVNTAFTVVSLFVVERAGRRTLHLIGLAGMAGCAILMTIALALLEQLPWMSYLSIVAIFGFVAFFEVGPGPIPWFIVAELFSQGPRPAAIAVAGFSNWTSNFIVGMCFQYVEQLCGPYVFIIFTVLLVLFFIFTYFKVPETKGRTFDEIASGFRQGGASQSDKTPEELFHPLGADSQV

Experiment [2] deals with Hexose transporter 1 (Plasmodium falciparum) (UniProt O97467). In words: ST_JUDE_LEISH: Cytotoxicity at 2uM final concentration against transgenic Leishmania Mexicana promastigotes LmPfHT that are glucose transport deficient and complemented with the Plasmodium falciparum hexose transporter. Activity is measured by DNA content using SYBR green in vitro.
Experiment [3] concerns the target Glucose transporter (Leishmania mexicana) (UniProt O61059). In words: ST_JUDE_LEISH: Cytotoxicity at 2uM final concentration against transgenic Leishmania Mexicana promastigotes LmGT2 that are glucose transport deficient and complemented with the L. Mexicana glucose transporter 2. Activity is measured by DNA content using SYBR green in vitro.

A word on the inhibition: it is the relative decrease from the control value, in per cent. Take `O=C(/C=C/c1ccc(Cl)c(Cl)c1)NCCCCCN1CCCC(C(=O)Nc2ccc(Cl)cc2)C1` (stereo unspecified): the inhibition turned out to be 3.76% in experiment [1], 5.09% in experiment [2] and 2.58% in experiment [3].
`Clc1cc(Cl)c2cc(CNCCCNc3ccc4ccccc4n3)[nH]c2c1`: the inhibition in experiment [1] came to 0.53%; in experiment [2], 0.95%; in experiment [3], 1%.
For `O=C1OC(c2ccccc2)(c2ccccc2)CN1CC1CCN(Cc2ccc(O)c(Cl)c2)CC1`, the inhibition in experiment [1] turned out to be 70%; in experiment [2], 70.4%; in experiment [3], 32.2%.
In the same order, the values of `CCOc1cc(C(=O)NC2CC(C)(C)N(C)C(C)(C)C2)ccc1-c1nc2cc(Cl)c(Cl)cc2[nH]1` are 5.59%, 12.6% and 7.12%.
In the same order, the values of `CN(C)c1ccc(C=C2SC(=O)N=C2Nc2ccccc2)cc1` are 1.62%, 0.09% and 0.57%.
On the same counts, the results for `O=C(Nc1cccc(CN2CCCN(Cc3ccc(O)cc3)CC2)c1)c1ccc(Br)cc1` are 0.51%, 0.85% and 3.89%.
As to `CCCc1cccc(OC)c1OCCCON1C(N)=NC(N)=NC1(C)C`, the values for the inhibition in experiment [1], in experiment [2] and in experiment [3] were -2.03%, -0.29% and 0.81%, respectively.
On the same counts, the results for `CC(C)N1CCN(C(CN2CCN(CCCOc3cccc(-c4ccccc4)c3)CC2)c2ccc(F)cc2)CC1` (stereo unspecified) are 0.87%, 2.77% and 0.81%.
In the same order, the values of `O=C(Nc1ccc(Oc2ccccc2)cc1)N[C@H]1CCN(Cc2ccc(OCCCN3CCCCC3)cc2)C1` are -2.21%, -1.17% and -3.91%.
On to `COc1ccccc1C1CCN(Cc2csc(NC(=O)c3ccc(-c4ccc(C(F)(F)F)cc4)cc3)n2)CC1`, for which the inhibition in experiment [1] is 7.33%; in experiment [2], 6.58%; in experiment [3] it was 3.56%.
In the same order, the values of `CCCCCCCCNCC(O)c1cc(-c2ccc(Cl)cc2)nc2cc(C)ccc12` (stereo unspecified) are 3.01%, -0.38% and -1.09%.
In the same order, the values of `CC(C)(CN)c1nc(-c2ccc(Cl)c(O)c2)c(-c2ccncc2)[nH]1` are -2.49%, 0.02% and 1.18%.
